Source: PubChem BioAssay (Tox21)
Inconclusive results are not listed. Active and inactive are the calls of the source. Calls come from the whole dose curve; as a rule, active = well fitted curve in the direction sought with a large enough effect in the repeat runs; inconclusive = weak or mixed curves; inactive = no such curve, though single readings can be large; an effect the other way counts as inactive or inconclusive.

Tests used:
[1] = A CellTox Green Cytotoxicity Assay to monitor cytotoxicity in HEK293 cells - 40 hour (AID 1224871); note: nearly all actives have a fitted effect of over 45% in size
Method in brief: (§1)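 Fluorescence intensity, read at 0, 8, 16, 24, 32 and 40 h of compound treatment, reflected dye binding to DNA of dead HEK293 cells; compounds (23 nL, DMSO) were added 5 h after plating cells with reagent.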

[2] = qHTS RealTime-Glo MT Cell Viability Assay in HEK293 cells - 16 hour (AID 1224872); note: top concentration of the series differs between compounds; nearly all actives have a fitted effect of over 50% in size
Method in brief: (§2)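 Cells + reagent dispensed (600 cells/well, HEK293) → 5 h at 37 C/5% CO2 → 23 nL compound in DMSO pinned → 40 h at 37 C → luminescence read at 0, 8, 16, 24, 32, 40 h.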

[3] = qHTS RealTime-Glo MT Cell Viability Assay in HepG2 cells - 8 hour (AID 1224873); note: nearly all actives have a fitted effect of over 55% in size
Method in brief: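 Real-time viability: cells seeded at 600 per well together with NanoLuc and cell-permeant prosubstrate, compounds added after 5 h incubation. Luminescence tracked at 0, 8, 16, 24, 32 and 40 h of exposure.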

[4] = qHTS RealTime-Glo MT Cell Viability Assay in HEK293 cells - 40 hour (AID 1224874); conditions: RealTime-Glo luminescence; max response: active compounds read low; note: nearly all actives have a fitted effect of over 50% in size
Method in brief: (§3)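 Viable HEK293 cells reduce a cell-permeant prosubstrate; the product diffuses out and is consumed by NanoLuc in the medium to give light. Compounds went in after a 5 h incubation and plates were read over the treatment course.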

[5] = A CellTox Green Cytotoxicity Assay to monitor cytotoxicity in HEK293 cells - 24 hour (AID 1224875); note: series mostly up to about 77 µM; nearly all actives have a fitted effect of over 45% in size
Method in brief: as §1

[6] = A CellTox Green Cytotoxicity Assay to monitor cytotoxicity in HepG2 cells - 16 hour (AID 1224876); note: nearly all actives have a fitted effect of over 45% in size
Method in brief: (§4)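 Using 1536-well format, dye-containing HepG2 suspension was seeded, allowed 5 h at 37 C/5% CO2, dosed by pintool with compounds, positive and negative controls, and imaged for fluorescence across 40 h.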

[7] = qHTS RealTime-Glo MT Cell Viability Assay in HepG2 cells - 32 hour (AID 1224877); note: nearly all actives have a fitted effect of over 55% in size
Method in brief: (§5)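 Real-time, nonlytic viability: 600 HepG2 cells/well mixed with NanoLuc enzyme plus prosubstrate; 5 h settle, compound (DMSO) added by pintool; luminescence monitored over 40 h at 37 C.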

[8] = A CellTox Green Cytotoxicity Assay to monitor cytotoxicity in HepG2 cells - 24 hour (AID 1224878); note: nearly all actives have a fitted effect of over 45% in size
Method in brief: as §4

[9] = A CellTox Green Cytotoxicity Assay to monitor cytotoxicity in HepG2 cells - 40 hour (AID 1224879); note: nearly all actives have a fitted effect of over 40% in size
Method in brief: as §4

[10] = A CellTox Green Cytotoxicity Assay to monitor cytotoxicity in HEK293 cells - 32 hour (AID 1224881); note: nearly all actives have a fitted effect of over 40% in size
Method in brief: as §1

[11] = A CellTox Green Cytotoxicity Assay to monitor cytotoxicity in HepG2 cells - 0 hour (AID 1224882); note: nearly all actives have a fitted effect of over 35% in size
Method in brief: as §4

[12] = A CellTox Green Cytotoxicity Assay to monitor cytotoxicity in HepG2 cells - 32 hour (AID 1224883); note: nearly all actives have a fitted effect of over 50% in size
Method in brief: as §4

[13] = A CellTox Green Cytotoxicity Assay to monitor cytotoxicity in HEK293 cells - 8 hour (AID 1224884); note: nearly all actives have a fitted effect of over 35% in size
Method in brief: as §1

[14] = qHTS RealTime-Glo MT Cell Viability Assay in HepG2 cells - 16 hour (AID 1224885); note: nearly all actives have a fitted effect of over 50% in size
Method in brief: as §5

[15] = qHTS RealTime-Glo MT Cell Viability Assay in HEK293 cells - 24 hour (AID 1224886)
Method in brief: as §2

[16] = A CellTox Green Cytotoxicity Assay to monitor cytotoxicity in HEK293 cells - 16 hour (AID 1224888); note: nearly all actives have a fitted effect of over 35% in size
Method in brief: as §1

[17] = qHTS RealTime-Glo MT Cell Viability Assay in HEK293 cells - 0 hour (AID 1224880)
Method in brief: as §3

[18] = qHTS RealTime-Glo MT Cell Viability Assay in HEK293 cells - 8 hour (AID 1224887)
Method in brief: as §3

[19] = qHTS RealTime-Glo MT Cell Viability Assay in HepG2 cells - 0 hour (AID 1224889); note: nearly all actives have a fitted effect of over 50% in size
Method in brief: as §5
% is set by controls: 0 for no effect and ±100 for the full control effect.

O=C1c2ccccc2C(=O)C1c1ccc2cc(S(=O)(=O)O)cc(S(=O)(=O)O)c2n1
inactive: Potency [1] | Potency [2] | outcome [3] | max response [4] -25.3% | Potency [5] | Potency [6] | Potency [7] | Potency [8] | Potency [9] | Potency [10] | Potency [11] | Potency [12] | Potency [13] | outcome [14] | Potency [15] | Potency [16]

CC(=O)S[C@H](C(=O)N[C@H]1Cc2ccccc2[C@H]2CCC[C@@H](C(=O)O)N2C1=O)C(C)C
inactive: Potency [1] | Potency [2] | max response [4] 16.8% | Potency [5] | Potency [6] | Potency [7] | Potency [8] | Potency [9] | Potency [17] | Potency [11] | Potency [12] | outcome [14] | Potency [18] | Potency [16] | Potency [19]

CCCCCCCCCCCCCCCCCCCl
inactive: cytotoxicity increase [1] -1.51% [at 6.97 µM] | activity change, negative = cytotoxicity [2] 3.04% [at 6.97 µM] | viability change, negative = cytotoxic [3] -0.0977% [at 6.97 µM] | activity change [5] 2.36% [at 6.97 µM, active compounds read high] | cytotoxicity increase [6] -7.85% [at 6.97 µM] | activity change, negative = cytotoxic [7] 2.68% [at 6.97 µM] | cytotoxicity [8] -10.6% [at 6.97 µM] | cytotoxicity increase [9] -13.3% [at 6.97 µM] | activity change, negative = cytotoxicity [17] 8.32% [at 6.97 µM] | cytotoxicity increase [12] -12.9% [at 6.97 µM] | cytotoxicity increase [13] 13.7% [at 6.97 µM] | activity change, negative = cytotoxicity [15] 2.37% [at 6.97 µM] | activity change, negative = cytotoxicity [18] 0.0634% [at 6.97 µM] | activity change [16] 11.7% [at 6.97 µM, active compounds read high] | activity change, negative = cytotoxicity [19] 4.46% [at 6.97 µM]

O=C(O)c1ccccc1[N+](=O)[O-]
inactive: Potency [1] | outcome [3] | max response [4] 24.4% | Potency [5] | Potency [6] | Potency [7] | Potency [8] | Potency [9] | Potency [17] | Potency [10] | Potency [11] | Potency [12] | Potency [13] | outcome [14] | Potency [15] | Potency [18] | Potency [16] | Potency [19]

CC(C)NC(=O)c1ccccc1N
inactive: Potency [1] | Potency [2] | outcome [3] | Potency [5] | Potency [6] | Potency [7] | Potency [8] | Potency [17] | Potency [10] | Potency [11] | Potency [12] | Potency [13] | outcome [14] | Potency [15] | Potency [18] | Potency [16] | Potency [19]

Nc1cccc2c(=O)[nH][nH]c(=O)c12
inactive: Potency [1] | Potency [2] | outcome [3] | Potency [5] | Potency [6] | Potency [7] | Potency [8] | Potency [9] | Potency [17] | Potency [10] | Potency [11] | Potency [12] | Potency [13] | outcome [14] | Potency [15] | Potency [18] | Potency [19]

Nc1ccc(C(=O)Oc2ccccc2)c(O)c1
inactive: Potency [2] | outcome [3] | max response [4] -15.9% | Potency [5] | Potency [6] | Potency [7] | Potency [8] | Potency [9] | Potency [17] | Potency [10] | Potency [11] | Potency [12] | Potency [13] | outcome [14] | Potency [15] | Potency [18] | Potency [16] | Potency [19]

CCCC(=O)OCc1ccccc1
inactive: Potency [1] | Potency [2] | outcome [3] | max response [4] 5.95% | Potency [5] | Potency [6] | Potency [7] | Potency [8] | Potency [9] | Potency [10] | Potency [11] | Potency [12] | Potency [13] | outcome [14] | Potency [15] | Potency [18] | Potency [19]

Sc1nc(S)nc(S)n1
inactive: Potency [1] | Potency [2] | outcome [3] | max response [4] 5.08% | Potency [5] | Potency [6] | Potency [7] | Potency [8] | Potency [9] | Potency [10] | Potency [11] | Potency [12] | Potency [13] | outcome [14] | Potency [15] | Potency [18] | Potency [19]

CC(C)(O)C(=O)O
inactive: Potency [1] | outcome [3] | max response [4] 6.64% | Potency [5] | Potency [6] | Potency [7] | Potency [8] | Potency [17] | Potency [10] | Potency [11] | Potency [12] | Potency [13] | outcome [14] | Potency [15] | Potency [18] | Potency [16] | Potency [19]

CCCC(=O)OCCC(C)C
inactive: Potency [2] | outcome [3] | max response [4] -1.39% | Potency [5] | Potency [6] | Potency [7] | Potency [8] | Potency [9] | Potency [17] | Potency [10] | Potency [11] | Potency [12] | Potency [13] | outcome [14] | Potency [15] | Potency [18] | Potency [19]

O=C1c2ccccc2C(=O)C1c1ccc2ccccc2n1
inactive: outcome [3] | Potency [6] | Potency [7] | Potency [8] | Potency [17] | Potency [12] | outcome [14] | Potency [19]
